High-throughput results deposited in PubChem by National Center for Advancing Translational Sciences (NCATS).
Hits are enriched below; roughly 9.4% of the tested compounds scored in any of these assays.
IMPase cell inh: IMPase inhibition in cells; inhibition (IP1 accumulation), % at 46.1 µM; CHO-M1 cells, IP1 accumulation, HTRF TR-FRET ratio; 120,000 tested, under 10 active; AID 901; active = well fitted curve in the direction sought with a large enough effect in the signal ratio, not every such curve was filed as active; inconclusive = small, poorly fitted or top-dose-only effect, or a change in a side signal; inactive = no such curve, though single readings can be large or run the other way; the % refers to the signal ratio;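 also: cells stimulated with carbachol in lithium chloride buffer; plate controls were DMSO basal wells for no effect and reference inhibitor wells for full effect; higher means more IMPase inhibition seen as more IP1 and lower FRET ratio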
Target sequence (P97697 whole entry, looked up): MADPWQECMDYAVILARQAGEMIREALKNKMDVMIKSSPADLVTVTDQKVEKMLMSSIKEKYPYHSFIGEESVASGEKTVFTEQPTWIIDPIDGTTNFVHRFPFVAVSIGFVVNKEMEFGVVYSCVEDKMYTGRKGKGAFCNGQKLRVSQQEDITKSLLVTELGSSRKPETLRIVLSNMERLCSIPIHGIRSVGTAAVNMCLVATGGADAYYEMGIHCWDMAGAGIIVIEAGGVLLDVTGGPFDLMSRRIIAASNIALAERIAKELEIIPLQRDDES
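Carbachol-driven Gq signalling in CHO-M1 cells (2000/well) generates IP1. Compounds that block IMPase raise IP1 and so reduce the FRET signal from Eu-anti-IP1 and d2-IP1 after a 10 min room-temperature lysis.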
ALDH1A1 block: inhibitors of human aldehyde dehydrogenase 1A1; P00352; Purified ALDH1A1, NADH fluorescence, propionaldehyde substrate; Potency, µM (series often up to 75.3 µM), inactives show at the top dose activity, negative = inhibition, actives largely listed as inhibitors; actives 7.3% (n = 220,000); AID 1030; active = well fitted inhibition curve with a large enough effect, not every such curve was filed as active; inconclusive = small, poorly fitted or top-dose-only effect, or another doubt; inactive = no such curve, though single readings can be large or run the other way;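 also: potency is read from the fitted curve at half-maximal effect; plate controls were no enzyme wells and a reference inhibitor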
Target sequence (P00352 whole entry, looked up): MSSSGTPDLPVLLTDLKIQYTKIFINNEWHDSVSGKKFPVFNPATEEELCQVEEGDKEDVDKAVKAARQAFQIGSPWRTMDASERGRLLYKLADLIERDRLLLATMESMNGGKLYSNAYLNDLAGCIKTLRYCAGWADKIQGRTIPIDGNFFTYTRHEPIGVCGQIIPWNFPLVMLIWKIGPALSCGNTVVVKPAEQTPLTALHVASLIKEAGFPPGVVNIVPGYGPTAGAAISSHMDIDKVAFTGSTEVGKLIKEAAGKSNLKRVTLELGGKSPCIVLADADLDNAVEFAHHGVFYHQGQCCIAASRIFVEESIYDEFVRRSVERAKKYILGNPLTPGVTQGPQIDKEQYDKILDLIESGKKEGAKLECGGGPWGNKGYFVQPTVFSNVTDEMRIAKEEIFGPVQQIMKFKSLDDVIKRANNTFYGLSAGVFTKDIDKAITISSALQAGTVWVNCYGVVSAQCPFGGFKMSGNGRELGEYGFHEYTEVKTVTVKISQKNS
HTT ATP protect: protects HTT-Q103 PC12 cells, measured by ATP. Potency, µM (highest dose often 56.4 µM), for the others: cytoprotection (ATP increase), hits mostly activators. PC12 HTT-Q103 induced, cytoprotection, ATP luminescence, 40 h. actives 0.14% (n = 230,000); also: potency is read from the fitted curve at half-maximal effect; % of control where 0% means no effect; nearly all actives have a fitted effect of over 45% in size
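Compounds were screened for protection of PC12 cells against cell death after tebufenozide induction (100 nM final) of mutant Huntingtin exon 1 (Q103) fused to GFP.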
HPGD block: inhibitors of human 15-hydroxyprostaglandin dehydrogenase (HPGD). P15428. purified HPGD, NADH fluorescence kinetic, PGE2 substrate. AID 894. actives 4.3% (n = 150,000). Potency, µM, without a hit: at the top dose activity change, negative = inhibition, usual class: inhibitors; active = well fitted inhibition curve with a large enough effect, not every such curve was filed as active; inconclusive = small, poorly fitted or top-dose-only effect, or another doubt; inactive = no such curve, though single readings can be large or run the other way; also: potency is read from the fitted curve at half-maximal effect; % is scaled to controls: 0 for no effect and ±100 for the full control effect
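20 nM HPGD preincubated 15 min at room temperature with compound in 50 mM Tris-HCl pH 8, 0.01% Tween 20. Started with 1 mM NAD+ and 30 uM prostaglandin E2; NADH fluorescence (360/450 nm) read 5 times over 30-s intervals, last minus first.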
IMPase Li inh: cell-permeable IMPase inhibitors with lithium potentiation; CHO-M1 cells, IP1 TR-FRET (IP-One), carbachol + lithium; Potency, µM (doses to about 59.4 µM), inactives show top-dose activity, negative = IMPase inhibition, most hits filed as inhibitors; actives 0.35% (n = 210,000); AID 1457;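 also: IP1 builds up when IMPase is blocked and the TR-FRET signal falls; potency is read from the fitted curve at half-maximal effect; plate controls were basal vehicle for no effect and high inhibitor control for full effect; nearly all actives have a fitted effect of over 50% in size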
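CHO cells stably expressing M1 receptor (2000/well, cultured 16–30 h) treated 30 min at 37C with compound plus low lithium. Cytosolic IP1 by TR-FRET (665/620 ratio and 620 channel) after 10 min lysis; AC50 by Hill fit.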
HTT aggregate: reduces HttQ103-GFP aggregates in PC12 cells | AID 1688 | Potency, µM (titrated, usually from 46.1 µM), for inactives: top-dose activity change, negative = inhibition, hits mostly inhibitors | actives 1.1% (n = 220,000) | PC12 HttQ103-GFP aggregates, Acumen cytometry, 40 h; also: potency is read from the fitted curve at half-maximal effect; % is scaled to controls: 0 for no effect and ±100 for the full control effect; nearly all actives have a fitted effect of over 60% in size
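Using laser scanning cytometry, GFP-positive aggregates were counted after lysis of PC12 cells induced with 100 nM tebufenozide to express HTT exon 1 Q103–GFP. Compounds were tested in titration.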
* hit, by the source's call; ! = not confirmed by another sample; [ ] = remark or other dose. Unless noted, calls follow the shape of the dose curve; as a rule, active = well fitted curve in the direction sought with a large enough effect; inconclusive = small, poorly fitted or top-dose-only effect, or another doubt; inactive = no such curve, though single readings can be large; an effect the other way counts as inactive or inconclusive.

Results for O=C1CC2(CCCC2)CC(=O)N1CCCCN1CCN(c2ncccn2)CC1 ?
IMPase cell inh: 3; ALDH1A1 block: 3.5µM*; HTT ATP protect: inconclusive; HPGD block: 5%; IMPase Li inh: 14%; HTT aggregate: 16%

Results for Brc1c(Br)c(Br)c2n[nH]nc2c1Br ?
IMPase cell inh: -4; ALDH1A1 block: inconclusive; HTT ATP protect: 3%; HPGD block: inconclusive; IMPase Li inh: 8%

What do the screens show for `O=P(Nc1ccccc1)(Nc1ccccc1)Oc1ccc(Cl)cc1`?
IMPase cell inh: 5; ALDH1A1 block: -3%; HTT ATP protect: -18%; HPGD block: 5.6µM*; IMPase Li inh: 28%[38.3 µM]; HTT aggregate: -8%

What do the screens show for `O=C1NC(=O)C(=Cc2cc([N+](=O)[O-])ccc2N2CCCCC2)C(=O)N1`?
ALDH1A1 block: -8%; HTT ATP protect: -43%; IMPase Li inh: -9%; HTT aggregate: 6%

Results for O=c1[nH]c(=O)n(CCC2=CCCCC2)c(O)c1C=NCc1cccnc1 ?
IMPase cell inh: -4; ALDH1A1 block: 25µM*; HTT ATP protect: -1%; HPGD block: -14%; IMPase Li inh: 0%[38.3 µM]; HTT aggregate: 2%

What do the screens show for `C=C/C(=C/C(=O)C[C@H](C)C[C@@H](C)CC[C@H](O)[C@H](C)C(=O)C[C@@H](O)[C@H](C)[C@@H](C)OC(=O)C[C@@H](O)C1=C(C)C(=O)OC1=O)CC`?
ALDH1A1 block: inconclusive; HTT ATP protect: -20%[10 µM]; HPGD block: 2.8µM*; IMPase Li inh: -5%

How did COc1cc(NC(=S)N2CCOCC2)c(OC)cc1Cl do in these assays?
ALDH1A1 block: inconclusive; HTT ATP protect: -13%[10 µM]; HTT aggregate: -13%[9.22 µM]

Results for O=C1/C(=C\c2cc3c(cc2Br)OCO3)N2CCC1CC2 ?
ALDH1A1 block: 3.2µM*; HTT ATP protect: -50%[10 µM]; HPGD block: inconclusive; IMPase Li inh: 18%; HTT aggregate: inconclusive

How did Nc1nc(N)c(N=Nc2ccc([As](=O)(O)O)cc2)c(=O)[nH]1 do in these assays?
ALDH1A1 block: 2%[13.5 µM]; HTT ATP protect: 12%[10 µM]; HPGD block: -1%; IMPase Li inh: 4%

How did CN(CCc1ccc(Cl)c(Cl)c1)[C@@H]1CCCC[C@@H]1N1CCCC1 do in these assays?
ALDH1A1 block: 3.5µM*; HTT ATP protect: -80%; IMPase Li inh: -28%

What do the screens show for `CCN1C(=O)/C(=C/c2ccc(N(CC)CC)cc2OC)C(=O)NC1=S`?
ALDH1A1 block: 10µM*; HTT ATP protect: 4%[10 µM]; IMPase Li inh: 175%; HTT aggregate: -4%[9.22 µM]

How did CCCCCCCCCCCCOCCOCCOCCOCCOCCOCCOCCOCCOCCO do in these assays?
HTT ATP protect: -78%; HTT aggregate: inconclusive

How did Cc1ccccc1-c1cncnc1NCCc1cnc[nH]1 do in these assays?
ALDH1A1 block: 0%; HTT ATP protect: 28%; HPGD block: -3%; IMPase Li inh: 12%

How did O=[As](O)(O)c1ccc(N=Nc2ccc([As](=O)(O)O)cc2)cc1 do in these assays?
ALDH1A1 block: -4%[13.5 µM]; HTT ATP protect: -8%[10 µM]; HPGD block: -5%; IMPase Li inh: -8%

How did COc1ccc([N+](=O)[O-])cc1CSc1ccccn1 do in these assays?
ALDH1A1 block: inconclusive; HTT ATP protect: -4%; IMPase Li inh: 11%; HTT aggregate: inconclusive

What do the screens show for `CC(C)[C@H]1C(=O)N2CCC[C@@H]2[C@]2(O)O[C@@](NC(=O)[C@H]3C=C4c5cccc6[nH]cc(c56)C[C@H]4N(C)C3)(C(C)C)C(=O)N12`?
HTT ATP protect: -14%

What do the screens show for `CO[C@@H]([CH2][Hg])CN1C(=O)c2ccccc2S1(=O)=O.Cn1c(=O)c2nc[nH]c2n(C)c1=O`?
ALDH1A1 block: 3.2µM*; HTT ATP protect: -2%[10 µM]; HPGD block: 1.4µM*; IMPase Li inh: -9%

Results for c1cnc(N2CCC3(CCNCC3)CC2)nc1 ?
ALDH1A1 block: -16%; HTT ATP protect: -45%; HPGD block: -13%; IMPase Li inh: 13%

How did COc1ccc(CCNCc2cccc(C(F)(F)F)c2)cc1OC do in these assays?
ALDH1A1 block: -8%; IMPase Li inh: 8%; HTT aggregate: 10%

How did CCCCOc1nc2ccccc2c(=O)n1-c1ccccc1 do in these assays?
ALDH1A1 block: 14µM*; HTT ATP protect: 6%[10 µM]; HPGD block: -13%; IMPase Li inh: 12%; HTT aggregate: 1%

How did CCCCCc1cc(O)c2c(c1)OC(C)(C)C1CC=C(C)CC21 (stereo not given) do in these assays?
HTT ATP protect: -3%; HTT aggregate: -5%

How did COc1cccc(N2C(=O)NC(=O)C3(Cc4cc(C)ccc4N(C)C3)C2=O)c1 (stereo not given) do in these assays?
IMPase cell inh: -6; ALDH1A1 block: 20µM*; HTT ATP protect: 2%; HPGD block: -22%; IMPase Li inh: -6%[38.3 µM]; HTT aggregate: -8%

How did O=C1NC(=O)C2(Cc3ccccc3N3CCCC32)C(=O)N1c1ccc(Cl)cc1 (stereo not given) do in these assays?
IMPase cell inh: -5; ALDH1A1 block: inconclusive; HTT ATP protect: -19%[0.074 µM]; HPGD block: inconclusive; IMPase Li inh: 3%[38.3 µM]; HTT aggregate: 4%

How did O=[N+]([O-])c1ccccc1 do in these assays?
ALDH1A1 block: 32µM*; HTT ATP protect: inconclusive; HPGD block: -10%; IMPase Li inh: 3%; HTT aggregate: -5%

What do the screens show for `CN(N=O)c1ccc(O)c(O)c1`?
IMPase cell inh: 7; ALDH1A1 block: 16µM*; HTT ATP protect: -8%[1.9 µM]; HPGD block: 8.9µM*; IMPase Li inh: 17%
